Mtb hypoxia inh – Mtb hypoxia fluorescent reporter inhibition; M. tuberculosis hypoxia-regulated fluorescent reporter, fluorescence; AID 1159583; fluorescence inhibition, % (no concentration beside the values); 0.1% of 300,000 active; in the data active = fluorescence inhibition mostly above about 23%, no sharp cut-off; inactive = mostly below about 17%
RN4220 kill – kills Staphylococcus aureus RN4220. AID 1259311. 0.33% of 330,000 active. S. aureus RN4220 growth, OD600, 16 h. inhibition, % (test concentration not listed); in the data active = inhibition above about 85%;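 also: plate controls were untreated cells for no effect and reference antibiotic for full effect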
DUSP3 inh – inhibitors of human VHR1 phosphatase (DUSP3); P51452; recombinant VHR phosphatase, pNPP absorbance; inhibition, % at 13.3 µM; 0.52% of 290,000 active; in the data active = inhibition above about 50%
Target sequence (P51452 whole entry, looked up): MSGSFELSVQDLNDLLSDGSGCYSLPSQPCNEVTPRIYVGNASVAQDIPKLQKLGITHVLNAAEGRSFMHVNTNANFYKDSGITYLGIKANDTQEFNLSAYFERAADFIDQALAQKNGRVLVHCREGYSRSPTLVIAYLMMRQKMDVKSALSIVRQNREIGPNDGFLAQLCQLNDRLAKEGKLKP
Sa ugtP lethal – compounds lethal to S. aureus RN4220 ugtP deletion mutant; OD600 growth, 16 h; growth inhibition, % (concentration not given with the values); 0.54% of 330,000 active; AID 1259309; in the data active = growth inhibition above about 68%;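 also: plate controls were untreated wells for no effect and antibiotic for full effect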
PfHsp40 rescue – compounds rescuing yeast from Plasmodium falciparum HSP40 toxicity | S. cerevisiae expressing PfHsp40, growth rescue, ATP luminescence | growth rescue, % at 12.5 µM | AID 504582 | 0.68% of 340,000 active; in the data active = growth rescue above about 28%, passing the limit was not always enough; inconclusive = no clear call, values can overlap the other calls;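 also: yeast W303a lacking pdr1 and pdr3 grown in galactose medium; growth measured after three days at 30 °C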
SSB-PriA inh – inhibitors of Klebsiella pneumoniae PriA binding to SSB C-terminal tail; inhibition, % at 33 µM; 0.6% of 430,000 active; AlphaScreen SSBct-PriA binding, biotinylated peptide; AID 1272365; in the data active = inhibition mostly above about 37%, no sharp cut-off; inactive = mostly below about 20%;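 also: plate controls were negative control peptide for no effect and reference peptide for full effect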
Active calls of the source: *; u = inconclusive; x = not tested or not shown. An excerpt weighted towards active compounds, which were near 1.8% of everything screened.

SMILES	Mtb hypoxia inh	RN4220 kill	DUSP3 inh	Sa ugtP lethal	PfHsp40 rescue	SSB-PriA inh
Cc1ccc(OCC(=O)c2cc(C)n(-c3ccccc3)c2C)c([N+](=O)[O-])n1	3.3	-1.0	12.6	3.6	0.8	16.7
C[C@H](NC(=O)c1ccco1)C(=O)Nc1nc(-c2ccccn2)cs1	8.3	2.1	x	-1.0	-0.8	53.1*
C=CCc1ccc(OCCn2nnc3ccccc32)c(OC)c1	x	x	55.5*	x	1.9	-11.6
O=C(O)/C=C\C(=O)Nc1ccccc1F	-11.0	7.1	-4.5	1.3	37.0*	-3.6
O=C(Oc1ccc2ccccc2c1)C1CCC1	x	x	51.0*	x	-0.7	-23.6
CCCCn1c(NC(=O)c2ccccc2)nc2ccccc21	1.8	30.8	29.9	2.9	97.2*	-8.8
COc1cc(OC)cc(C(=O)Nc2ccc(Nc3ccccc3)cc2)c1	4.5	-7.8	12.7	12.1	-0.5	44.9*
CN(Cc1ccco1)C(=O)C1CCCN(c2ncnc3c2nc2n3CCCCC2)C1 (configuration not stated)	3.3	0.7	27.4	6.6	-0.5	-2.9
O=C(CSc1ncc(-c2ccccc2)[nH]1)Nc1nc2ccccc2s1	x	x	x	x	x	37.0*
CCOC(=O)c1c(-c2ccc(F)cc2)csc1NC(=O)c1c(-c2ccccc2)noc1C	x	x	13.3	x	31.7*	-5.9
Cc1ccc(NC2CCCN(C(=O)CCN3CCOCC3)C2)cc1C (configuration not stated)	7.0	1.9	52.9*	5.9	-1.4	1.2
Cc1ccc(-n2ncc3c(SCc4cccc(C)c4)ncnc32)cc1	2.5	-0.9	12.7	78.7	-0.1	5.6
CN(C)CCOc1nc(-c2ccccc2)nc2c1oc1ccccc12	40.5*	1.8	-16.6	0.4	-0.1	-8.0
COc1ccc(NC(=O)CSc2nncn2C)c([N+](=O)[O-])c1	6.3	4.8	-0.5	3.9	0.4	-7.9
CCN(CC)C(=O)CSc1nnc2nnc3cc(OC)ccc3n12	66.4*	4.6	16.3	2.2	x	-6.1
Cc1c(C(=O)N2CCN(C(=O)c3ccco3)CC2)oc2c(Cl)cccc12	10.1	5.8	x	2.3	1.8	-8.1
O=C(Nc1nc(-c2ccccn2)cs1)c1ccc(N2C(=O)CCC2=O)cc1	x	x	x	x	x	54.8
Cc1cc(C(=O)N2CC(c3nc(-c4cccc(C(F)(F)F)c4)no3)C2)c(C)o1	x	x	x	x	x	-17.0
COc1ccc(N2CCN(C(=O)c3ccc(Cn4nc(C)c([N+](=O)[O-])c4C)o3)CC2)cc1	-5.1	-0.6	24.9	8.8	1.3	47.5*
COc1cccc2c(Nc3cccc(SC)c3)cc(C(=O)N3CCSCC3)nc12	x	x	x	x	x	2.0
O=C(/C=C/c1ccco1)NC(=S)Nc1cc(C(F)(F)F)ccc1N1CCOCC1	x	x	2.3	x	1.3	9.2
CC(C)c1ccc(OCC(=O)N2CCC(Oc3ncccc3Br)CC2)cc1	x	x	x	x	x	-7.0
CCN(CCNC(=O)C1CCN(Cc2nc(-c3ccc(Cl)cc3)oc2C)CC1)c1ccccc1	-6.6	-1.7	-7.7	-23.5	-0.6	46.5*
CN(C)c1ccc(C=Nn2ncc3ccccc32)cc1	13.5	-13.9	x	76.3	x	-156.0
CCCC(=O)Nc1ccc2c(c1)CN(S(=O)(=O)c1ccccc1)CC2	x	x	x	x	x	2.0
SMILES	Mtb hypoxia inh	RN4220 kill	DUSP3 inh	Sa ugtP lethal	PfHsp40 rescue	SSB-PriA inh
CCc1nc2ccccc2n1CC1CC1(Cl)Cl (configuration not stated)	-2.9	9.2	8.5	0.2	55.9*	-0.4
Cc1ccc(Cl)cc1OCC(=O)NCCOC(=O)Nc1sc(=S)n(C)c1C	3.4	-1.8	55.4*	-0.3	-1.1	-4.4
Cc1cc([N+](=O)[O-])cc([N+](=O)[O-])c1NCC(C)C	3.3	8.7	3.1	-1.6	0.6	43.8*
CNC(=O)C1Cc2ccccc2N1C(C)=O (configuration not stated)	x	x	x	x	x	-15.0
CC(=O)N/C(=C\c1ccccc1)C(=O)OCC(=O)NC1CCCC1	10.0	2.5	58.3*	12.0	-0.6	-6.3
CCCCCCOc1ccc(/C(N)=N/O)cc1	21.8	-11.4	14.7	12.9	0.3	x
CN(C)c1ccc(C=NNC(N)=S)cc1[N+](=O)[O-]	x	x	x	x	x	6.2
O=C1CN(C(=O)COC(=O)c2ccc(Cl)cc2)c2ccccc2N1	-4.3	2.1	x	7.3	-0.3	1.9
Cc1ccc2[nH]c(=O)c(CN(Cc3cccs3)Cc3nnnn3CC3CCCO3)cc2c1 (configuration not stated)	-7.8	2.3	21.3	-7.9	105.2*	-2.0
OC(CNCCC1C=Nc2ccccc21)Cn1c2ccc(Cl)cc2c2cc(Cl)ccc21 (configuration not stated)	-3.3	100.5*	2.6	100.8*	-0.3	65.3*
O=c1cc(-c2ccccn2)nc(-c2ccccn2)[nH]1	x	x	x	x	x	152.5*
O=C(Oc1cc(-c2ccc(Cl)cc2)c2oc(=O)sc2c1)c1ccc(Cl)cc1	x	x	x	x	x	-1.0
COCCc1nnc(NC(=O)COc2ccc(F)cc2)o1	x	x	x	x	x	27.0
COC(=O)C1=C(N)n2c(s/c(=C\c3cccnc3)c2=O)=C(C(=O)OC)C1c1cccnc1 (configuration not stated)	x	x	-12.3	x	x	x
O=Cc1c(N2CCN(c3ccccc3)CC2)nc2ccccn2c1=O	22.4	5.8	-7.1	-3.0	0.8	-0.1
C=CCSc1nc(-c2ccc(OC)c(OC)c2)cc(C(F)(F)F)c1C#N	x	x	x	x	x	-5.0
COc1ccc(C(=O)NCC(=O)NN=Cc2ccc(C)o2)cc1OC	6.2	0.6	x	0.7	x	-1.1
CCCOc1c(Cl)cc(C=NO)cc1OCC	x	-2.6	x	93.3*	x	-15.8
COc1ccc(-c2nc(-c3ccc4c(c3)OCO4)[nH]c2-c2ccc(OC)cc2)cc1	-3.7	16.4	7.6	87.3*	3.2	34.2
CSc1ccc(CNc2nc3ccccc3n3cnnc23)cc1	10.5	3.4	17.2	-0.2	-1.3	-18.9
Cc1cc(N2C(=O)C(O)=C(C(=O)c3ccco3)C2c2cccc(Cl)c2)no1 (configuration not stated)	-8.4	96.4*	10.4	92.2*	0.8	-9.9
Cc1ccc(CNc2nc3ccccc3n3cnnc23)cc1	6.2	2.4	37.7	9.6	-0.3	98.3*
COc1ccccc1NC(=O)CN1CCN(CC(=O)Nc2ccc(Cl)c(C(F)(F)F)c2)CC1	x	-15.3	34.3	-25.9	1.2	-5.0
C=CCC[C@H](Cc1ccc(F)cc1)C(=O)OC[C@H](Cc1c[nH]c2ccccc12)NC(=O)[C@@H](CC=C)CC(=O)NCCO	x	x	x	x	46.7*	14.7
COc1cc(NC(=O)CCc2nnc3ccc(N4CCN(C)CC4)nn23)cc(OC)c1	2.6	1.1	52.1*	9.6	-1.1	-10.2
CCCC1Oc2ccccc2C(=O)N(CC(=O)c2ccc(F)cc2)C1=O (configuration not stated)	x	x	x	x	x	54.0*
CC(C)CC(=O)NC(=S)Nc1ccc(S(=O)(=O)NC(C)(C)C)cc1	-2.7	3.3	-3.6	86.7*	1.0	-8.9
CCN1CCN(c2ccc(NC(=O)c3ccc([N+](=O)[O-])o3)cc2Cl)CC1	11.5	99.9*	24.9	99.4*	-0.2	-6.2
CCn1c(NC(=O)c2ccccc2)nc2ccccc21	-11.0	6.5	-12.8	-13.4	3.4	-11.4
O=C(NCC1CCN(c2ccncc2)CC1)C1c2ccccc2Oc2ccccc21	x	x	x	x	x	-7.0

Screening data: PubChem BioAssay, several laboratories
